Test results as given in PubChem BioAssay AID1159580 (chemical genetic matrix, 2015).
Values joined by “and” are separate entries in the source; they are usually repeats but may differ in a detail not shown here. Equal entries are not always repeated. Hit rate of the full screen: of about 5,500 compounds, about 2,000 (36%) were called active. Not shown: some 18% with an inconclusive outcome. No stated cut-off is given here; in the data, active means normalized growth mostly below about 0.91 (no sharp cut-off); inconclusive means no clear call, values can overlap the other calls; inactive means mostly above about 0.92. The list shows a part of the results.

Assay: chemical genetic growth profiling, strain panel (AID 1159580);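 further: tested at 20 µM; growth read once vehicle control cultures reached saturation at 30 °C; 1 = growth at the plate median or of vehicle wells; lower values mean less growth of the strain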
Conditions: S. cerevisiae deletion strains, growth OD

Measured: normalized growth

NC(=O)NC1NC(=O)NC1=O (configuration not stated)
inactive: locus YAL013W, strain DEP1, hits give low values 0.994 | locus YAL021C, strain ccr4, hits give low values 0.995 | locus YAL026C, strain drs2, hits give low values 1 | locus YAL030W, strain snc1, hits give low values 0.999 | locus YBL061C, strain skt5, hits give low values 1 | locus YBR009C, strain hhf1, hits give low values 0.999 | locus YBR021W, strain FUR4, hits give low values 0.996 | locus YBR023C, strain chs3, hits give low values 1 | locus YBR171W, strain sec66, hits give low values 1.01 | locus YBR229C, strain ROT2, hits give low values 0.987 | locus YBR231C, strain swc5, hits give low values 0.996 | locus YBR279W, strain paf1, hits give low values 1.01 | locus YCL011C, strain gbp2, hits give low values 1.01 | locus YCL016C, strain dcc1, hits give low values 1 | locus YCL029C, strain bik1, hits give low values 0.976 | locus YCL061C, strain MRC1, hits give low values 0.995 | locus YCL069W, strain vba3, hits give low values 1.01 | locus YCR088W, strain abp1, hits give low values 0.995 | locus YDL005C, strain med2, hits give low values 1 | locus YDL035C, strain GPR1, hits give low values 1.01 | locus YDL040C, strain nat1, hits give low values 0.999 | locus YDL074C, strain BRE1, hits give low values 1.01 | locus YDL101C, strain DUN1, hits give low values 0.981 | locus YDL134C, strain PPH21, hits give low values 0.982 | locus YDL185W, strain tfp1, hits give low values 0.982 | locus YDL192W, strain arf1, hits give low values 0.988 | locus YDR001C, strain nth1, hits give low values 1.01 | locus YDR069C, strain doa4, hits give low values 1 | locus YDR101C, strain arx1, hits give low values 0.98 | locus YDR137W, strain rgp1, hits give low values 0.991 | locus YDR150W, strain NUM1, hits give low values 0.998 | locus YDR159W, strain sac3, hits give low values 0.995 | locus YDR162C, strain NBP2, hits give low values 0.992 | locus YDR195W, strain ref2 0.998 | locus YDR297W, strain sur2, hits give low values 1.01 | locus YDR318W, strain mcm21, hits give low values 0.986 | locus YDR334W, strain swr1, hits give low values 1 | locus YDR335W, strain msn5, hits give low values 1.01 | locus YDR388W, hits give low values 0.979 | locus YDR392W, strain spt3, hits give low values 0.958 | locus YDR502C, strain sam2, hits give low values 1.02 | locus YEL003W, strain gim4, hits give low values 1.01 | locus YEL037C, strain rad23, hits give low values 1.01 | locus YEL061C, strain CIN8 (second series), hits give low values 1.01 | locus YEL061C, strain CIN8, hits give low values 1 | locus YER015W, strain faa2, hits give low values 1 | locus YER016W, strain bim1, hits give low values 1.01 | locus YER110C, hits give low values 0.979 | locus YER111C, strain swi4, hits give low values 1.01 | locus YER155C, strain BEM2 (second series), hits give low values 1.01 | locus YER155C, strain BEM2, hits give low values 0.997 | locus YER167W, strain BCK2, hits give low values 1 | locus YFR010W, strain ubp6, hits give low values 1.01 | locus YGL078C, strain dbp3, hits give low values 0.989 | locus YGL086W, strain mad1, hits give low values 0.999 | locus YGL167C, strain pmr1, hits give low values 1 | locus YGL173C, strain kem1, hits give low values 1 | locus YGL227W, strain vid30, hits give low values 1 | locus YGL240W, strain doc1, hits give low values 0.996 | locus YGL248W, strain PDE1, hits give low values 0.986 | locus YGL253W, strain hxk2, hits give low values 1 | locus YGR078C, strain PAC10, hits give low values 0.987 | locus YGR135W, strain pre9, hits give low values 0.998 | locus YGR229C, strain SMI1, hits give low values 1.01 | locus YGR252W, strain gcn5, hits give low values 1.13 | locus YHR013C, strain ard1, hits give low values 1.01 | locus YHR027C, strain rpn1, hits give low values 1 | locus YHR030C, strain SLT2, hits give low values 0.994 and 1.03 | locus YHR079C, strain IRE1 (second series), hits give low values 0.972 | locus YHR079C, strain IRE1, hits give low values 1.02 | locus YHR094C, strain hxt1, hits give low values 0.983 | locus YHR129C, strain ARP1, hits give low values 0.983 | locus YHR142W, strain chs7, hits give low values 1.01 | locus YHR200W, strain rpn10, hits give low values 0.988 | locus YIL066C, strain RNR3, hits give low values 0.994 | locus YIL073C, strain SPO22, hits give low values 0.998 | locus YIL125W, strain kgd1, hits give low values 0.999 | locus YIR030C, strain dcg1, hits give low values 0.984 | locus YJL092W, strain hpr5, hits give low values 1 | locus YJL095W, strain BCK1 (second series), hits give low values 1 | locus YJL095W, strain BCK1, hits give low values 0.98 and 1.03 | locus YJL115W, strain asf1, hits give low values 0.997 | locus YJL129C, strain trk1, hits give low values 0.997 | locus YJL134W, strain LCB3, hits give low values 0.991 | locus YJL154C, strain vps35, hits give low values 1.01 | locus YJL164C, strain tpk1, hits give low values 1 | locus YJL166W, strain qcr8, hits give low values 0.993 | locus YJL168C, strain set2, hits give low values 0.98 | locus YJL187C, strain SWE1 (second series), hits give low values 0.979 | locus YJL187C, strain SWE1, hits give low values 1 | locus YJR043C, strain POL32, hits give low values 0.979 | locus YJR066W, strain TOR1, hits give low values 0.984
